# Source: ChEMBL document CHEMBL2218924, “A broad activity screen in support of a chemogenomic map for kinase signalling research and drug discovery” (Biochem J, 2013)
# Experiments:
# [1] = target: T1, Protein kinase C zeta type (Homo sapiens) (UniProt Q05513); details: at 1 µM
# T1 sequence (whole entry): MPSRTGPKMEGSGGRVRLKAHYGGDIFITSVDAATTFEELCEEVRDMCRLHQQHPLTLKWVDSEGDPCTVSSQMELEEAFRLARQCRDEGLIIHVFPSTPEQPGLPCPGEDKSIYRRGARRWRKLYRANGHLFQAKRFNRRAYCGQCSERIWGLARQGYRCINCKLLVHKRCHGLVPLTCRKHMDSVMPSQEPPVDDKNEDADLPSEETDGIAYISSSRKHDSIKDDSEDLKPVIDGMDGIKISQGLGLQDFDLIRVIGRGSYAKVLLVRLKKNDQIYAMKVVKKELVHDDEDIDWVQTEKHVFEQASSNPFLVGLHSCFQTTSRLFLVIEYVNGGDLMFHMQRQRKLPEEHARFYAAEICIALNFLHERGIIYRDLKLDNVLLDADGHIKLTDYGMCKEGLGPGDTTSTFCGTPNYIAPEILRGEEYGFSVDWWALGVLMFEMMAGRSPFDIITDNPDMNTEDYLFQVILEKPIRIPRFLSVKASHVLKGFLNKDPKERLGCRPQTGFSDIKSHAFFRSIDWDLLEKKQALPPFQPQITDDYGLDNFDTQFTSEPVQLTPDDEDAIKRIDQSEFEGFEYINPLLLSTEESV
# [2] = target: T2, Mitogen-activated protein kinase kinase kinase 5 (Homo sapiens) (UniProt Q99683); details: at 10 µM
# T2 sequence (whole entry): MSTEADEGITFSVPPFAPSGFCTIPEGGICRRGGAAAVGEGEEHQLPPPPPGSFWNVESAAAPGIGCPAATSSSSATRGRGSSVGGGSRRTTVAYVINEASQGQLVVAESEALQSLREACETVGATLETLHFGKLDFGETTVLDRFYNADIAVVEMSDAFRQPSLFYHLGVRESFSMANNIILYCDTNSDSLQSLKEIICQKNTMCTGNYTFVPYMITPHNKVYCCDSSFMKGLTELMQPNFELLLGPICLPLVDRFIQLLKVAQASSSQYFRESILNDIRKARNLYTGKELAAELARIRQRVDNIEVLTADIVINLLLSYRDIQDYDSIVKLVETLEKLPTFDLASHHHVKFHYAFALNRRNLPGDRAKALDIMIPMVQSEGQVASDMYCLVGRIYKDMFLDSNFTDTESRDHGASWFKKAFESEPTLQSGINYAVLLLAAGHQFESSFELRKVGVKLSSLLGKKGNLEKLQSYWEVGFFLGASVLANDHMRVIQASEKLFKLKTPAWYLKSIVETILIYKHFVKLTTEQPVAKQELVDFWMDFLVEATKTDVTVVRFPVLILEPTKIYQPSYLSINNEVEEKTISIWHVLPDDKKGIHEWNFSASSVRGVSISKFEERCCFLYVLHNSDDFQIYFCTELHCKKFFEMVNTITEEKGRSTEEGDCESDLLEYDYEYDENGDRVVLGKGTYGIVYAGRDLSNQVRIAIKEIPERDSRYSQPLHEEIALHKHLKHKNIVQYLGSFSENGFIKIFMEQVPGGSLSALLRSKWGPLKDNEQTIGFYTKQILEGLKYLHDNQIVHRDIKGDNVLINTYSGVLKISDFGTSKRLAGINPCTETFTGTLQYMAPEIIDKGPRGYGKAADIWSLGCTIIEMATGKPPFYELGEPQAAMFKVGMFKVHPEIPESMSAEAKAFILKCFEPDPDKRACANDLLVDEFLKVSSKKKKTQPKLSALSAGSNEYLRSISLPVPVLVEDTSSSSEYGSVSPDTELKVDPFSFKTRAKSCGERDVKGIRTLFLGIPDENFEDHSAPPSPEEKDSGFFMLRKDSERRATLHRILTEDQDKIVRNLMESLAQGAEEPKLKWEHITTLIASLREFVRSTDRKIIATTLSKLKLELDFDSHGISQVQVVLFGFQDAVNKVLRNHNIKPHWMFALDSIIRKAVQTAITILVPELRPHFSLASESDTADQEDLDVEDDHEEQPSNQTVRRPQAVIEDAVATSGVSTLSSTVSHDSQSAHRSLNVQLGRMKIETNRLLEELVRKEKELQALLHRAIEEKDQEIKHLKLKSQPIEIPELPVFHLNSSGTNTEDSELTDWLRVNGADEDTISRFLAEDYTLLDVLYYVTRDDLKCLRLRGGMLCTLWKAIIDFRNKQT
# [3] = target: Tyrosine-protein kinase ABL1 (Homo sapiens) (UniProt P00519); details: at 1 µM
# Chain of Tyrosine-protein kinase ABL1 (Homo sapiens) (P00519 whole entry): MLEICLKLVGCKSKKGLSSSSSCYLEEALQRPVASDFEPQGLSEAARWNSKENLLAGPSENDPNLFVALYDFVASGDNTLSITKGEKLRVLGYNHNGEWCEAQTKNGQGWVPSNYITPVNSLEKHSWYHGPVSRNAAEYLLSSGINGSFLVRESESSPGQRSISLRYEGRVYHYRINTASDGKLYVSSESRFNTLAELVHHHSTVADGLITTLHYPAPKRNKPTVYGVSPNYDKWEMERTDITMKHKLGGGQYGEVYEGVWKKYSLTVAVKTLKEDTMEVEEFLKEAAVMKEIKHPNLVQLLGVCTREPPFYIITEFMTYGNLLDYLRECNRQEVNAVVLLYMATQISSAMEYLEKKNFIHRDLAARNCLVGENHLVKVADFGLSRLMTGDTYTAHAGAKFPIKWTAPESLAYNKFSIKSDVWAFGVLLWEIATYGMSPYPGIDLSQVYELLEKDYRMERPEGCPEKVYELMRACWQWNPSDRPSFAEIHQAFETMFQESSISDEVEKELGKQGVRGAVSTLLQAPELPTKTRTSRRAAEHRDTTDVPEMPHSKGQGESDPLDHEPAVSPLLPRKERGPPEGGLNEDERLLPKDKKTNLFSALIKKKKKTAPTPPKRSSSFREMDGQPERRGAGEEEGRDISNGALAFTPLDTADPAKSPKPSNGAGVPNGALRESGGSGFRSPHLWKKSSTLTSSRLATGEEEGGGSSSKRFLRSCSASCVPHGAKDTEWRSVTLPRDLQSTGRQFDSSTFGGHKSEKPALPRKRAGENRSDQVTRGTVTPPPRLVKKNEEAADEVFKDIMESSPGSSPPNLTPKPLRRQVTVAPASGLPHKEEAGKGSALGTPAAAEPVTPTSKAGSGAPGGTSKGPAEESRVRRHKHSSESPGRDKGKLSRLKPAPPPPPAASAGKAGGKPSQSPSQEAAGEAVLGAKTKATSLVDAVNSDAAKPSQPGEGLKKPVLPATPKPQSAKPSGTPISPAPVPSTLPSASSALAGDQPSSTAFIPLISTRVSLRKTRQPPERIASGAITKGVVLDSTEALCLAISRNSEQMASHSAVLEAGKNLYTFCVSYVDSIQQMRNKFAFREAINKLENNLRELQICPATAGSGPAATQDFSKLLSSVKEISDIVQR
# [4] = target: Tyrosine-protein kinase ABL1 (Homo sapiens) (UniProt P00519); details: at 10 µM
# [5] = target: Tyrosine-protein kinase ABL2 (Homo sapiens) (UniProt P42684); details: at 1 µM
# Chain of Tyrosine-protein kinase ABL2 (Homo sapiens) (P42684 whole entry): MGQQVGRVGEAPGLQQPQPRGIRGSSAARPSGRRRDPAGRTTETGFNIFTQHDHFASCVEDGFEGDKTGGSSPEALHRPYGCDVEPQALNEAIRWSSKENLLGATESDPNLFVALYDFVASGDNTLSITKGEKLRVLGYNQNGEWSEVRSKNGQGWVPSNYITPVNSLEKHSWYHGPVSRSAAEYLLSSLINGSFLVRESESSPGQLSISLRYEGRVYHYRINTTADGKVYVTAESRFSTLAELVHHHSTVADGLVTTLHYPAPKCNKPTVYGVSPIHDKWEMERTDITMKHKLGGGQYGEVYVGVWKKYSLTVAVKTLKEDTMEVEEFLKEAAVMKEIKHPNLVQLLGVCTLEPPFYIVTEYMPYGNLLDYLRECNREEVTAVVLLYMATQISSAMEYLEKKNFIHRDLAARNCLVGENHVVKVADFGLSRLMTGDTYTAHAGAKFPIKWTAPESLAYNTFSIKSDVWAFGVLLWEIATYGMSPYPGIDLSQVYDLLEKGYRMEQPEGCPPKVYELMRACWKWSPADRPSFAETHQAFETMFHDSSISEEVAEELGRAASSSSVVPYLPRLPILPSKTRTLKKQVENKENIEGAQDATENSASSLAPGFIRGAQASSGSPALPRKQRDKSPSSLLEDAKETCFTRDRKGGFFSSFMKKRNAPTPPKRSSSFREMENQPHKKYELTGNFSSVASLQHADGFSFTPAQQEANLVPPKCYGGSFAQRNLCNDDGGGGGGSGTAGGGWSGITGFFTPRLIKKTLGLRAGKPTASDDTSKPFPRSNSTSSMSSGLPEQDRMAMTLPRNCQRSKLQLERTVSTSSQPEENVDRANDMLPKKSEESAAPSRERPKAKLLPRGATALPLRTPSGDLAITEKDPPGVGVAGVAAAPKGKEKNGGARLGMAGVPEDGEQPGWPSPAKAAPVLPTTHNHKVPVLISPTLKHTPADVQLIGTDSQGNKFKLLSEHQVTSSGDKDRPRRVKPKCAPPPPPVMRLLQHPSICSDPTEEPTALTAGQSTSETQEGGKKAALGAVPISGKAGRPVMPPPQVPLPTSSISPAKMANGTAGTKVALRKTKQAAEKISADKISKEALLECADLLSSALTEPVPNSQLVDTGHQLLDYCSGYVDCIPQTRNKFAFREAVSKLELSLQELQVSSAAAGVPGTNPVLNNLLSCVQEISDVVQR
# [6] = target: Tyrosine-protein kinase ABL2 (Homo sapiens) (UniProt P42684); details: at 10 µM
# [7] = target: T3, Aurora kinase A (Homo sapiens) (UniProt O14965); details: at 1 µM
# T3 sequence (whole entry): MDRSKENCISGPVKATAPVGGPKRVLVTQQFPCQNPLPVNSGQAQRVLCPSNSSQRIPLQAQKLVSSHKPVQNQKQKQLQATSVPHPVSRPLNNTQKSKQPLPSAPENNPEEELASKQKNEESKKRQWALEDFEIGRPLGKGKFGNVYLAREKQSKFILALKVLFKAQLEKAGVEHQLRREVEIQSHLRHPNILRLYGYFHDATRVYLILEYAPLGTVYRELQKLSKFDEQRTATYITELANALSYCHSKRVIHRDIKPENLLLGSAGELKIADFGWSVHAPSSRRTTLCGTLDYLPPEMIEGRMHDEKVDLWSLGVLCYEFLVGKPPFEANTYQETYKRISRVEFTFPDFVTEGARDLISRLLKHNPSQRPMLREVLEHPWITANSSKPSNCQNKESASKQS
# [8] = target: T3, Aurora kinase A (Homo sapiens); details: at 10 µM
# [9] = target: Aurora kinase B (Homo sapiens) (UniProt Q96GD4); details: at 1 µM
# Chain of Aurora kinase B (Homo sapiens) (Q96GD4 whole entry): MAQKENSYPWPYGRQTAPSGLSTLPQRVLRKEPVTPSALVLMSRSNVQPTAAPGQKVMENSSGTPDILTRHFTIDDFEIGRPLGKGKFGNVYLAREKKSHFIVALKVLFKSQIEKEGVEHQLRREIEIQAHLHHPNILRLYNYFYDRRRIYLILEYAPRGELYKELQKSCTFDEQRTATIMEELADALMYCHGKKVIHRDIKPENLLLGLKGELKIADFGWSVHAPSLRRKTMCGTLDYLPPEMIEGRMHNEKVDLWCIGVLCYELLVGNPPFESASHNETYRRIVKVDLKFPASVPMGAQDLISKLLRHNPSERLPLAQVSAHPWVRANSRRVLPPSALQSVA
# [10] = target: Aurora kinase B (Homo sapiens) (UniProt Q96GD4); details: at 10 µM
# [11] = target: T4, Aurora kinase C (Homo sapiens) (UniProt Q9UQB9); details: at 1 µM
# T4 sequence (whole entry): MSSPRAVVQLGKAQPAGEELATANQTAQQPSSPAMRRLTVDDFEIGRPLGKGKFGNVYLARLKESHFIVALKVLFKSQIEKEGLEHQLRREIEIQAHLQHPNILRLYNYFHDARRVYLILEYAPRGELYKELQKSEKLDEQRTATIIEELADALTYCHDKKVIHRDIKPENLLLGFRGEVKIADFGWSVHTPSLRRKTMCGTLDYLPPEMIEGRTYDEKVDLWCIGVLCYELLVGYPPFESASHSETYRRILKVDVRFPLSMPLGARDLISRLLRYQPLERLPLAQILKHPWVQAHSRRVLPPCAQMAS
# [12] = target: T4, Aurora kinase C (Homo sapiens); details: at 10 µM
# [13] = target: Tyrosine-protein kinase receptor UFO (Homo sapiens) (UniProt P30530); details: at 1 µM
# Chain of Tyrosine-protein kinase receptor UFO (Homo sapiens) (P30530 whole entry): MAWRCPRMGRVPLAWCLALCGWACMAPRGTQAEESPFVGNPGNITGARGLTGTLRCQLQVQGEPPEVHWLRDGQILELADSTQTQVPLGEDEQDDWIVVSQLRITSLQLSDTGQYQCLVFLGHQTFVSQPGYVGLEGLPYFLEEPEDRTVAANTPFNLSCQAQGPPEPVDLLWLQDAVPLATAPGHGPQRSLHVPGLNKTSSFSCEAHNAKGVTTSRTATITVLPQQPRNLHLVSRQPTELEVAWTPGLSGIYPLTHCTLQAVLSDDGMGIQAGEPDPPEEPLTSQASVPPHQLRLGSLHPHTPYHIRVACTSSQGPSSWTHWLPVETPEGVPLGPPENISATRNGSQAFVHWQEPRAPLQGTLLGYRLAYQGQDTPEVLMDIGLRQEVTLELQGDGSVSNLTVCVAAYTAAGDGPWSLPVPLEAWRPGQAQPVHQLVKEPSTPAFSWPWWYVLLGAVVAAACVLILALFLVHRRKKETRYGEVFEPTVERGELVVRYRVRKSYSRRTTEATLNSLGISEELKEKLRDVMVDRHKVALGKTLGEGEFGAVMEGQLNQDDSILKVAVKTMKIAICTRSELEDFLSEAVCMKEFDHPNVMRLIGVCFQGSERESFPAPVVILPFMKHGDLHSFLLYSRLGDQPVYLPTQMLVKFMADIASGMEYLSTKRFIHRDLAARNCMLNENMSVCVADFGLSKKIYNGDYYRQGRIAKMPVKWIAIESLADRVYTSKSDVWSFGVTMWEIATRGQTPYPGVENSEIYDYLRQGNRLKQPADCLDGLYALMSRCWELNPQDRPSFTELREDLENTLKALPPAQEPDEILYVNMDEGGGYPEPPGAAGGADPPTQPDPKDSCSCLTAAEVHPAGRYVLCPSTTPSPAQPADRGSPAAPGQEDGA
# [14] = target: Tyrosine-protein kinase receptor UFO (Homo sapiens) (UniProt P30530); details: at 10 µM
# [15] = target: Protein-tyrosine kinase 6 (Homo sapiens) (UniProt Q13882); details: at 1 µM
# Chain of Protein-tyrosine kinase 6 (Homo sapiens) (Q13882 whole entry, looked up): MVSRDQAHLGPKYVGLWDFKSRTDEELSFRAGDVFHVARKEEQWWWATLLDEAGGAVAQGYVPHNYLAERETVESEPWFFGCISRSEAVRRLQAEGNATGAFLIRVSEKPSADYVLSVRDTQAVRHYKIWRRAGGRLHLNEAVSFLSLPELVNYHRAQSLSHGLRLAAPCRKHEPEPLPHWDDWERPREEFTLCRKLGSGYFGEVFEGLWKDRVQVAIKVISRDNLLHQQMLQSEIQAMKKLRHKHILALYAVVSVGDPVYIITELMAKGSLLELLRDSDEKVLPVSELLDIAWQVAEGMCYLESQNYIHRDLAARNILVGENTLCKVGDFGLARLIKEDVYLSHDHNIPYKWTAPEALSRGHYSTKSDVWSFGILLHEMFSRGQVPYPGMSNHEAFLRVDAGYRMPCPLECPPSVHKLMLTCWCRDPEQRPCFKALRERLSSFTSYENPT
# [16] = target: Protein-tyrosine kinase 6 (Homo sapiens) (UniProt Q13882); details: at 10 µM
# [17] = target: Tyrosine-protein kinase BTK (Homo sapiens) (UniProt Q06187); details: at 1 µM
# [18] = target: Tyrosine-protein kinase BTK (Homo sapiens) (UniProt Q06187); details: at 10 µM
# [19] = target: Tyrosine-protein kinase Blk (Homo sapiens) (UniProt P51451); details: at 1 µM
# Chain of Tyrosine-protein kinase Blk (Homo sapiens) (P51451 2-505 limits assumed): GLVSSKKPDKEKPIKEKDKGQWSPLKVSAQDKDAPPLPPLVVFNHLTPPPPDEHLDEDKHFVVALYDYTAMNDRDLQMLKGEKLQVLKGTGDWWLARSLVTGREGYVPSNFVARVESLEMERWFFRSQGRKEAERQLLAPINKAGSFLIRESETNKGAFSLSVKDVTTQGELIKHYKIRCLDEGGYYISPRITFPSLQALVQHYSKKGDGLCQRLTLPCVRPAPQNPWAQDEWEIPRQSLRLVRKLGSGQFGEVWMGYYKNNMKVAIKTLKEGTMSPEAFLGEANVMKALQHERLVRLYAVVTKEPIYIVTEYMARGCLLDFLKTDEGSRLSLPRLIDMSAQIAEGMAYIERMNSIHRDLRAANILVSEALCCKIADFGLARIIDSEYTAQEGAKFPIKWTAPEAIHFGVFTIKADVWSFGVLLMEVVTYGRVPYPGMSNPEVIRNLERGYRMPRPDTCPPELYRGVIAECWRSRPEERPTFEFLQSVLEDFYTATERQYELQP
# [20] = target: Tyrosine-protein kinase Blk (Homo sapiens) (UniProt P51451); details: at 10 µM
Compound,residual activity [1],residual activity [2] [%],residual activity [3] [%],residual activity [4] [%],residual activity [5] [%],residual activity [6] [%],residual activity [7] [%],residual activity [8] [%],residual activity [9] [%],residual activity [10] [%],residual activity [11] [%],residual activity [12] [%],residual activity [13] [%],residual activity [14] [%],residual activity [15] [%],residual activity [16] [%],residual activity [17] [%],residual activity [18] [%],residual activity [19] [%],residual activity [20] [%]
COc1cc2ncnc(Nc3ccc(OCc4ccccc4)cc3)c2cc1OC,101% (inactive),92,93,111,103,96,41,38,6,3,106,58,63,48,30,18,58,43,44,18
O=C1Nc2ccc3ncsc3c2/C1=C/c1c[nH]cn1,86% (inactive),7,66,20,82,33,0,-2,2,0,18,-1,26,8,66,34,88,47,44,5
COc1ccc2c(c[n+](C)c3c4cc5c(cc4ccc23)OCO5)c1OC,–,–,85,97,92,82,83,75,130,60,–,90,93,44,110,–,93,–,–,90
O=C1c2ccccc2-c2nc3nnnn3nc21,113% (inactive),143,107,112,–,113,71,–,–,–,–,–,81,42,–,–,–,–,79,47
CC(C)[C@H](CO)Nc1nc(Nc2cccc(Cl)c2)c2ncn(C(C)C)c2n1,101% (inactive),96,62,14,22,1,–,72,72,17,96,78,90,31,–,92,56,17,38,2
CC(C)(C)c1cc(C=C(C#N)C#N)cc(Br)c1O,99% (inactive),109,80,4,–,51,104,122,108,45,115,99,108,–,109,110,–,–,99,36
CCc1nc(-c2ccc(OC)cc2)[nH]c1-c1ccncc1,105% (inactive),–,–,–,104,75,–,–,67,62,103,–,–,–,110,108,100,105,112,79
COc1cc(OC)c(/C=C2\C(=O)Nc3ccccc32)c(OC)c1,–,90,104,85,123,77,107,107,59,48,83,87,98,71,104,96,93,88,92,81
O=C1NC(=O)c2c1c1c3ccccc3n3c1c1c2c2ccccc2n1C1CCC3O1,–,60,–,–,–,–,95,88,2,4,–,–,91,87,–,–,22,27,–,–
